Assay outcomes deposited in PubChem by National Center for Advancing Translational Sciences (NCATS).
Rows were chosen to be rich in hits. Some 2.9% of all compounds tested hit in one or more screens of this group.
EPAC2 antag – Validation qHTS for antagonist of cAMP-regulated guanine nucleotide exchange factor 4 (EPAC2); Potency, µM (doses to about 112 µM), inactives show at the top dose activity, negative = inhibition, usual class: inhibitors; Rap guanine nucleotide exchange factor 4 (Homo sapiens), Q8WZA2; actives 1.7% (n = 16,000); EPAC2 Rap1B BODIPY-GDP exchange, fluorescence;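 also: 100% = activation by cAMP agonist control; nearly all actives have a fitted effect of over 40% in size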
Target sequence (Q8WZA2 whole entry, looked up): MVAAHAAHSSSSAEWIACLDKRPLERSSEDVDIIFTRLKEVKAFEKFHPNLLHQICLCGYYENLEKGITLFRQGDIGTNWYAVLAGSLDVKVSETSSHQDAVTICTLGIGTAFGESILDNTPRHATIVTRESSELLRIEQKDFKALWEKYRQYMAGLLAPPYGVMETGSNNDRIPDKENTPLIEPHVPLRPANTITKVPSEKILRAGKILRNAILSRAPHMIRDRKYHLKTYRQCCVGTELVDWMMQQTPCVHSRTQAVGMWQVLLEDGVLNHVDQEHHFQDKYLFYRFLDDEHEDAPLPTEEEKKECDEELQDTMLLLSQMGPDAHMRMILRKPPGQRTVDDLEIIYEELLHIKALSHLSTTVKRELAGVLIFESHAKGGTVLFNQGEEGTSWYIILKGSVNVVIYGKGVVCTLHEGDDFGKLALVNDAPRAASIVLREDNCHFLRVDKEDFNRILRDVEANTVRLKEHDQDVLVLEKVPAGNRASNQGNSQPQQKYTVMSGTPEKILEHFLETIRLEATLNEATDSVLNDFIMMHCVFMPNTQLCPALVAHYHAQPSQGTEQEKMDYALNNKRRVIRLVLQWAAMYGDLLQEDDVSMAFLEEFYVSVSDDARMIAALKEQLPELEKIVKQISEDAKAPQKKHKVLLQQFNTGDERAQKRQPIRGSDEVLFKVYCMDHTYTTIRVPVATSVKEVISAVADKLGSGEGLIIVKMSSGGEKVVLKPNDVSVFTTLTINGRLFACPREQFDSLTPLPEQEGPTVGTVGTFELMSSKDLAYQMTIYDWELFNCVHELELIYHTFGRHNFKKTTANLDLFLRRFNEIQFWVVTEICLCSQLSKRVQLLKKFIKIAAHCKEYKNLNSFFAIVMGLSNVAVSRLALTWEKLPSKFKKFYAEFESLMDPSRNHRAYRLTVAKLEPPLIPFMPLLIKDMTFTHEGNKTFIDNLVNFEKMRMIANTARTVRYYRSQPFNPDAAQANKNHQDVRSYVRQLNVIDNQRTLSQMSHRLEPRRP
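Normalized against a 6.5 mM cAMP agonist control, compounds were tested on 100 nM EPAC2 exchanging Rap1B-bound BODIPY-GDP (250 nM) for 50 uM GDP. Fluorescence drop (ex 480, em 540 nm) was tracked at room temperature over 30 min at 5-min intervals.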
EPAC1 ag val – Validation qHTS for agonist of cAMP-regulated guanine nucleotide exchange factor 3 (EPAC1); Rap guanine nucleotide exchange factor 3 (Homo sapiens), O95398; EPAC1 Rap1b BODIPY-GDP exchange, fluorescence; Potency, µM, inactives show max response, positive = active, usual class: activators; actives 1% (n = 16,000); AID 1645883, 2021; also: nearly all actives have a fitted effect of over 70% in size
* marks the source's active call; other numbers are inactive results; i = inactive; ? = inconclusive; ! = not active in a repeat; [ ] = remark or other dose. Calls follow the shape of the dose curve; as a rule, active = well fitted curve in the direction sought with a large enough effect; inconclusive = small, poorly fitted or top-dose-only effect, or another doubt; inactive = no such curve, though single readings can be large; an effect the other way counts as inactive or inconclusive. Unless noted, % is scaled to controls: 0 for no effect and ±100 for the full control effect; potency is read from the fitted curve at half-maximal effect.

SMILES	EPAC2 antag	EPAC1 ag val
O=C(NCc1nnc2n1CCN(Cc1cc(F)cc(F)c1)CC2)c1cccc(F)c1	-24.7%	5.2%
COC(=O)[C@@]1(C)CCC[C@@]2(C)c3ccc(O)c(C(C)C)c3CCC21 (stereo partly drawn)	?	-37.9%
O=C1CC[C@@H](C(=O)N[C@H]2C[C@@H]2c2ccccc2)N1	-10.7%	-5.1%
O=C1OC(c2ccc(O)cc2)(c2ccc(O)cc2)c2ccccc21	35.5µM*!	?
COc1ccc(C(=O)N2CCC3(CCCN(Cc4cc(C(F)(F)F)cc(C(F)(F)F)c4)C3)CC2)cc1	35.5µM*	-78.0%
O=C1O[C@@H]2[C@@H](O)[C@H](O)O[C@@H]2[C@H]1O	-15.2%	5.2%
Cc1ncc(Cc2ccccc2)c(C2CCN(S(=O)(=O)C[C@]34CC[C@H](CC3=O)C4(C)C)CC2)n1	?	29.4%
CCCCC[C@H](O)/C=C/[C@H]1[C@H](O)CC(=O)[C@@H]1CCCCCCC(=O)O	14.1µM*!	-15.0%
O=C1C[C@H]2C=CCc3cccc(c32)CN1Cc1ccc(F)cc1	?	25.6%
O=c1c(O)c(-c2cc(O)c(O)c(O)c2)oc2cc(O)cc(O)c12	35.5µM*!	-6.4%
COc1ccc(-c2nc3cnc(N4CCNCC4)nc3n(Cc3cccc(OC)c3)c2=O)cc1	-98.1%	?
COc1cc(CN2CCC3(CCC(CNC(=O)c4ccccc4)O3)CC2)cc(OC)c1 (stereo not drawn)	4.8%	-14.2%
CC(=O)OCC(=O)[C@@]1(O)[C@H](C)C[C@H]2[C@@H]3C[C@H](F)C4=CC(=O)C=C[C@]4(C)[C@H]3[C@@H](O)C[C@@]21C	5.8%	-20.8%
COc1cccc(Nc2ncc3nc(-c4ccccc4)c(=O)n(C4CC4)c3n2)c1	-11.6%	-37.1%
CCN(CC)CCCC(C)Nc1cc(/C=C/c2ccccc2Cl)nc2cc(Cl)ccc12 (stereo not drawn)	-4.3%	18.9%
O=C[C@H](O)[C@@H](O)[C@H](O[C@H]1O[C@H](CO)[C@@H](O[C@H]2O[C@H](CO)[C@@H](O)[C@H](O)[C@H]2O)[C@H](O)[C@H]1O)[C@H](O)CO	11.9%	3.4%
CN(C)c1ncc2nc(-c3cccs3)c(=O)n(C3CC3)c2n1	62.6%	100µM*
COc1ccccc1N1CCN(c2nc(CNC(=O)c3ccc4c(c3)OCO4)nc3ccccc23)CC1	?	9.6%
Cc1ccc(CNc2nc(CN3CCCCC3c3cccnc3)nc3ccccc23)o1 (stereo not drawn)	?	-9.0%
Cc1cccc(N(C)C(=S)Oc2ccc3ccccc3c2)c1	-26.6%[56.6 µM]	112µM*!
COC(=O)C1=C(C)NC(C)=C(C(=O)OCCCN2CCC(c3ccccc3)(c3ccccc3)CC2)C1c1cccc([N+](=O)[O-])c1 (stereo not drawn)	-8.9%	112µM*!
CON=C1C[C@]2(C[C@@H]3C[C@@H](C/C=C(\C)C[C@@H](C)/C=C/C=C4\CO[C@@H]5[C@H](O)C(C)=C[C@@H](C(=O)O3)[C@]45O)O2)O[C@H](/C(C)=C/C(C)C)[C@H]1C	?	-227.0%
Cc1ccc(C(=O)Nc2ccc(S(=O)(=O)O)c3cc(S(=O)(=O)O)cc(S(=O)(=O)O)c23)cc1NC(=O)c1cccc(NC(=O)Nc2cccc(C(=O)Nc3cc(C(=O)Nc4ccc(S(=O)(=O)O)c5cc(S(=O)(=O)O)cc(S(=O)(=O)O)c45)ccc3C)c2)c1	-8.3%	89.1µM*!
CC1(C)CCC2=C(O1)c1ccccc1C(=O)C2=O	28.2µM*!	-6.9%
CN1CC(O)C2=CC(=O)C(=O)C=C21 (stereo not drawn)	79.4µM*	0.3%
SMILES	EPAC2 antag	EPAC1 ag val
CC[C@]1(O)C[C@H]2CN(CCC3=c4ccccc4=N[C]3[C@@](C(=O)OC)(c3cc4c(cc3OC)N(C)[C@H]3[C@@](O)(C(N)=O)[C@H](O)[C@]5(CC)C=CCN6CC[C@]43[C@@H]65)C2)C1	-14.3%	20.3%
CC(=O)Nc1cc(C(=O)N2CC3(C)CC2CC(C)(C)C3)cc2ncn(CCc3ccccn3)c12 (stereo not drawn)	-0.9%	-2.4%
Cc1c(C(=O)NCC2COCCO2)cnn1-c1ncc2c(n1)-c1ccccc1CC2 (stereo not drawn)	-1.7%	-5.7%
O=C(c1ccco1)N1CCC2(CCCN(c3cccc(-c4ccccc4)c3)C2)CC1	-14.6%	?
CC(C)(C)C1(O)CCN2CC3c4ccccc4CCc4cccc(c43)C2C1 (stereo not drawn)	-10.9%	9.1%
COc1cccc(Cn2c(=O)c(-c3cccs3)nc3cnc(Nc4cccc(OC)c4)nc32)c1	-3.3%	112µM*
CC(C)(C)NC(=O)[C@H]1CC[C@H]2[C@@H]3CC=C4C=C(C(=O)O)CC[C@]4(C)[C@H]3CC[C@]12C	-5.4%	-60.1%
C/C=C1\NC(=O)[C@H]2CSSCC/C=C/[C@H](CC(=O)N[C@H](C(C)C)C(=O)N2)OC(=O)C(C(C)C)NC1=O (stereo partly drawn)	-15.0%	-17.8%
COc1ccc(C(=O)NCc2nc(-c3cccc(NC(=O)c4ccc(C)s4)c3)oc2C)cc1	-0.7%	2.0%
Cc1nc2ccccc2nc1/C=C/c1ccc(N(C)C)cc1	?	-52.6%
NCCC[C@H](N)C(=O)O	4.0%	6.4%
COc1ccccc1-c1cc(N(C)Cc2ccco2)ncn1	?	-26.9%
COCCn1c(=O)c(-c2cc(F)cc(F)c2)nc2cnc(Nc3cccc(OC)c3)nc21	0.2%	89.1µM*
CC(O)[C@H]1CC[C@H]2[C@@H]3CC[C@@H]4C[C@@H](O)CC[C@]4(C)[C@H]3CC[C@]12C (stereo partly drawn)	-3.0%	19.1%
CCN(CC)CCCC(C)Nc1c2ccc(Cl)cc2nc2ccc(OC)cc12 (stereo not drawn)	5.6%	112µM*!
COc1ccccc1CNc1nc(-c2cccnc2)nc2ccccc12	-22.4%	89.1µM*
COCCn1c(=O)c(-c2ccc(F)cc2)nc2cnc(Nc3cccc(OC)c3)nc21	-10.4%	22.3%
COC(=O)C[C@](O)(CCCC(C)(C)O)C(=O)O[C@@H]1C(OC)=CC23CCCN2CCc2cc4c(cc2[C@H]13)OCO4 (stereo partly drawn)	33.3%	-17.8%
CN(C)c1ncnc2ccc(-c3ccoc3)cc12	-29.4%	-23.1%
O=C(NNCS(=O)(=O)O)c1ccncc1	i	56.2µM*
COc1ccc(CN2CCOc3ccc(CN4CCC(Oc5cccnc5)CC4)cc3C2)c(F)c1	3.2%	-11.8%
CC(=O)c1ccc(F)c(-c2cc(C)cc3c2OC(CNC(=O)c2cnc4ccccn4c2=O)C3)c1 (stereo not drawn)	?	11.5%
NC(Cc1c[nH]c2ccccc12)C(=O)O (stereo not drawn)	-6.9%	25.2%
Cc1cccc(CN2Cc3cccc4c3[C@H](C=CC4)CC2=O)c1	31.6µM*	2.7%
